These results are taken from PubChem BioAssay (NCATS).

Structures are written as SMILES. Inconclusive results are not listed. Activity calls are given as the source filed them. Unless noted, calls follow the shape of the full dose curve.

A short description of assay [1]: Natriuretic polypeptide receptor (hNpr1) antagonism - Pilot counterscreen GloSensor control cell line (AID 1347045). Also: potency is read from the fitted curve at half-maximal effect. A digest of the protocol:
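HEK293 cGMP GloSensor cells preloaded 2 h with 2% GloSensor reagent, then compound 30 min before baseline luminescence read. Stimulated with 50 uM sodium nitroprusside, 20 min at room temperature, then read again; counterscreen for Npr1 antagonism.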
For orientation: Counterscreens check selectivity or assay interference.

Assay [2] has as its target Atrial natriuretic peptide receptor 2 (Homo sapiens) (UniProt P20594). Description: Natriuretic polypeptide receptor (hNpr2) antagonism - Pilot subtype selectivity assay (AID 1347050). Also: potency is read from the fitted curve at half-maximal effect. The gist of the method: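 HEK293 cells expressing hNpr2 and a GloSensor cGMP luciferase sensor, 1500/well, preloaded 2 h with 2% GloSensor reagent, compound 30 min, then 1 nM hNppC for 20 min. Antagonism from luminescence after versus baseline pre-read; LOPAC in 1:5 titrations.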

The nature of assay [3]: NS1 protein of Zika virus - qHTS assay to identify small molecule inhibitors in human HEK 293 cells (AID 1347053; active = well fitted curve in the direction sought with a large enough effect; an effect the other way counts as inactive or inconclusive; also: series mostly up to about 46 µM; nearly all actives have a fitted effect of over 55% in size). The gist of the method:
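HEK 293; 20 h pre-culture, 37 C/5% CO2; cpd 1 h pre-infection; ZIKV MR766, MOI = 0.5, 24 h, 37 C; TR-FRET NS1 readout (two anti-NS1 Abs); norm. to no-virus vs infected.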
(Quantitative high-throughput screening tests each substance at several concentrations.)

For assay [4], the target named is T1, Tyrosine-protein phosphatase non-receptor type substrate 1 (Homo sapiens) + Leukocyte surface antigen CD47 (Homo sapiens) (UniProt P78324+Q08722). Description: CD47-SIRPalpha protein protein interaction - LANCE assay qHTS validation (AID 1347057; active = well fitted curve in the direction sought with a large enough effect in the signal ratio, with a control signal flat, not every such curve was filed as active; the % refers to the signal ratio; also: series mostly up to about 38 µM). A digest of the protocol: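 First, His-tagged CD47 and Eu-labelled anti-His antibody met the compound for 30 min; next, site-specifically biotinylated SIRPalpha was added for 30 min; finally streptavidin-APC was added before reading the TR-FRET ratio.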
(In general: Time-resolved FRET reads energy transfer from a long-lived donor to a nearby acceptor.)

Assay [5] addresses T1, Tyrosine-protein phosphatase non-receptor type substrate 1 (Homo sapiens) + Leukocyte surface antigen CD47 (Homo sapiens). Description: CD47-SIRPalpha protein protein interaction - HTRF assay qHTS validation (AID 1347058; active = well fitted curve in the direction sought with a large enough effect in the signal ratio, not every such curve was filed as active; the % refers to the signal ratio;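 also: recombinant soluble extracellular CD47 with His tag and biotinylated SIRPalpha domains; series mostly up to about 38 µM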). The gist of the method:
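TR-FRET read (Ch1/Ch2 ratio) of soluble extracellular CD47 and Avi-biotinylated SIRPalpha domains in PBS pH 7.4 with 0.05% IGEPAL; 7-point compound titration. Sequential 30 min room-temperature steps; non-biotinylated SIRPalpha as control inhibitor.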

Assay [6] shares this target. Description: CD47-SIRPalpha protein protein interaction - Alpha assay qHTS validation (AID 1347059; active = well fitted curve in the direction sought with a large enough effect; an effect the other way counts as inactive or inconclusive;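 also: bead proximity luminescence from CD47 binding SIRPalpha after compound preincubation with SIRPalpha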). A digest of the protocol: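 Biotinylated Avi-tagged SIRPalpha (25 nM) preincubated 30 min with compound, then His-tagged CD47 (12.5 nM) added 30 min; AlphaScreen with Ni-NTA acceptor and streptavidin donor beads. PBS pH 7.4, 0.05% IGEPAL, room temperature; 7-point titrations.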

The target of assay [7] is Parathyroid hormone/parathyroid hormone-related peptide receptor (Homo sapiens) (UniProt Q03431). Description: qHTS for PTHR1 Agonists: Optimization Screen against the NCGC LOPAC library (AID 1347079; active = well fitted curve in the direction sought with a large enough effect; an effect the other way counts as inactive or inconclusive;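 also: GloSensor cAMP luminescence in HEK-293 GP2 cells expressing human PTHR1 with IBMX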). The gist of the method:
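Agonist readout: GloSensor cAMP luminescence, read after 15 min at room temperature. HEK-293-derived GP2 line carries PTHR1; compounds tested as a titration for 1 hr at 37C in presence of IBMX. M-PTH (1-15) served as control.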

A short description of assay [8]: qHTS for Inhibitors of the Functional Ribonucleoprotein Complex (vRNP) of Lassa (LASV) Arenavirus: LASV Primary Screen - GLuc reporter signal (AID 1347082; calls by dose curve; tested in HEK293 reporter line; also: series mostly up to about 57 µM; nearly all actives have a fitted effect of over 60% in size).
The nature of assay [9]: qHTS for Inhibitors of the Functional Ribonucleoprotein Complex (vRNP) of Lassa (LASV) Arenavirus: Viability assay - alamar blue signal for LASV Primary Screen (AID 1347083; calls by dose curve; tested in HEK293 reporter line; also: series mostly up to about 57 µM; nearly all actives have a fitted effect of over 80% in size).
Assay [10] is described as follows: qHTS for Inhibitors of the Functional Ribonucleoprotein Complex (vRNP) of Lymphocytic Choriomeningitis Arenaviruses (LCMV): Viability assay - alamar blue signal for LCMV Primary Screen (AID 1347085; calls by dose curve; tested in HEK293 reporter line; also: series mostly up to about 57 µM; nearly all actives have a fitted effect of over 80% in size).
Assay [11] concerns the target Nucleoprotein (Lymphocytic choriomeningitis virus (strain Armstrong)) (UniProt P09992). Description: qHTS for Inhibitors of the Functional Ribonucleoprotein Complex (vRNP) of Lymphocytic Choriomeningitis Arenaviruses (LCMV): LCMV Primary Screen - GLuc reporter signal (AID 1347086). Also: series mostly up to about 57 µM; nearly all actives have a fitted effect of over 70% in size.

Atrial natriuretic peptide receptor 2 (Homo sapiens), sequence (P20594 whole entry, looked up): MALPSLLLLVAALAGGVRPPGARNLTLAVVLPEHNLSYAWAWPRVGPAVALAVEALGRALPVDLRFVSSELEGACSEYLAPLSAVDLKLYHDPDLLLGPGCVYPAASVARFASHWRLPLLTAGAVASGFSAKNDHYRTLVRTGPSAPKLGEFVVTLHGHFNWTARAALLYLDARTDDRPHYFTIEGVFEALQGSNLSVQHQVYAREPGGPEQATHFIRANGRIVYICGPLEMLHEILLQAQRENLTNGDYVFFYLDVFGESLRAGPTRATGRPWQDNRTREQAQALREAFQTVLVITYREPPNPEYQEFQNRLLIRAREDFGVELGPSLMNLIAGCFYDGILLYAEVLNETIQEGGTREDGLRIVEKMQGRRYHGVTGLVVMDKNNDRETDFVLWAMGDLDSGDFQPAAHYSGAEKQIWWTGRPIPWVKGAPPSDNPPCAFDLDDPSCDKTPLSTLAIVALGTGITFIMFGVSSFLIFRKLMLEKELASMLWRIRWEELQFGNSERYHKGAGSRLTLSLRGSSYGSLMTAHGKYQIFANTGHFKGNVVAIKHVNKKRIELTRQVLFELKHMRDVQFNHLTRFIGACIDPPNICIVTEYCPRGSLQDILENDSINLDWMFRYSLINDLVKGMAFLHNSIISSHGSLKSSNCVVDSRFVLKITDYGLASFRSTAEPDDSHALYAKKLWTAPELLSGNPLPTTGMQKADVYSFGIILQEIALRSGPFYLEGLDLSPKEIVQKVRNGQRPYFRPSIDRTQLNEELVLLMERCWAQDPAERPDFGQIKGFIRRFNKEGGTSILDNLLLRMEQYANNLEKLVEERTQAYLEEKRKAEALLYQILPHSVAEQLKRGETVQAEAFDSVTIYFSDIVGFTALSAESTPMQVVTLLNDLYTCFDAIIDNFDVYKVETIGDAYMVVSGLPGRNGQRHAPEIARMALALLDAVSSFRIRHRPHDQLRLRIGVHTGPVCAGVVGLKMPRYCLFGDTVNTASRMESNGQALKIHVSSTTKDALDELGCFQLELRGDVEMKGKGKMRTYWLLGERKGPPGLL
Nucleoprotein (Lymphocytic choriomeningitis virus (strain Armstrong)), sequence (P09992 whole entry, looked up): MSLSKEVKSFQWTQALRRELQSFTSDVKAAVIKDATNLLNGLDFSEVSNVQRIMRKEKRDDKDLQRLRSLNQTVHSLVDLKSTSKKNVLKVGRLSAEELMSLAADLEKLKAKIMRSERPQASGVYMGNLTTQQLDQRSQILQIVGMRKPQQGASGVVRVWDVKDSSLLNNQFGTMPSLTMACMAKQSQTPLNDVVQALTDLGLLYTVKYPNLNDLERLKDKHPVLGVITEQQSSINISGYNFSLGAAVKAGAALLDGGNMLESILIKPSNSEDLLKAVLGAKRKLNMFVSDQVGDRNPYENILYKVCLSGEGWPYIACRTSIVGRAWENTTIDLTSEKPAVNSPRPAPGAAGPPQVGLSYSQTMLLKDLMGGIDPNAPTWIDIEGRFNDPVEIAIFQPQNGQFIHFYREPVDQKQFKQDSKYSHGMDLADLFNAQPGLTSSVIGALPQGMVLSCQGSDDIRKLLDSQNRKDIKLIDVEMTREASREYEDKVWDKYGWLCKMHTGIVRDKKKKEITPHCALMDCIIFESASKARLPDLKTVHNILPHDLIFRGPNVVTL
T1 sequence (P78324 whole entry, looked up): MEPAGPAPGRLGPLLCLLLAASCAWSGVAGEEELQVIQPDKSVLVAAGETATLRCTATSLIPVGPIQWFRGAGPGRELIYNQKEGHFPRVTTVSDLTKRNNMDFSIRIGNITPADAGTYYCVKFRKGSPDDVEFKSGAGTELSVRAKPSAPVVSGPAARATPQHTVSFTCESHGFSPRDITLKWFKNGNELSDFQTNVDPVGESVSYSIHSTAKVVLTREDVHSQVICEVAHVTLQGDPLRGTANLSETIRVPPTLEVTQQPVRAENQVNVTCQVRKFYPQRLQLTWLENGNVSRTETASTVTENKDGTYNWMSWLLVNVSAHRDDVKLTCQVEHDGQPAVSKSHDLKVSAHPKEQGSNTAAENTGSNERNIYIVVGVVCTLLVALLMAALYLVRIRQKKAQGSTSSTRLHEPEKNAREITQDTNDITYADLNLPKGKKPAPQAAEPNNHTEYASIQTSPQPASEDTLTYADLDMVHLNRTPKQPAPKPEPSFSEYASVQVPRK
T1 sequence (Q08722 whole entry, looked up): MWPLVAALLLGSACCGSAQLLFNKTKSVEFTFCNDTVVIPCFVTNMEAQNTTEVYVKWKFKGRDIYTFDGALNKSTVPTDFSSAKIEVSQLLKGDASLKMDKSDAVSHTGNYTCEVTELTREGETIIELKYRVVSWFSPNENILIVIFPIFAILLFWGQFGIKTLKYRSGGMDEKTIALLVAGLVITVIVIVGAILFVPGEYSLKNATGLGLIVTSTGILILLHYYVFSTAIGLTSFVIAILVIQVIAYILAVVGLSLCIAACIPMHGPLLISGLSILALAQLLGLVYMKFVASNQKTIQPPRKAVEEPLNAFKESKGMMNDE
Parathyroid hormone/parathyroid hormone-related peptide receptor (Homo sapiens), sequence (Q03431 whole entry, looked up): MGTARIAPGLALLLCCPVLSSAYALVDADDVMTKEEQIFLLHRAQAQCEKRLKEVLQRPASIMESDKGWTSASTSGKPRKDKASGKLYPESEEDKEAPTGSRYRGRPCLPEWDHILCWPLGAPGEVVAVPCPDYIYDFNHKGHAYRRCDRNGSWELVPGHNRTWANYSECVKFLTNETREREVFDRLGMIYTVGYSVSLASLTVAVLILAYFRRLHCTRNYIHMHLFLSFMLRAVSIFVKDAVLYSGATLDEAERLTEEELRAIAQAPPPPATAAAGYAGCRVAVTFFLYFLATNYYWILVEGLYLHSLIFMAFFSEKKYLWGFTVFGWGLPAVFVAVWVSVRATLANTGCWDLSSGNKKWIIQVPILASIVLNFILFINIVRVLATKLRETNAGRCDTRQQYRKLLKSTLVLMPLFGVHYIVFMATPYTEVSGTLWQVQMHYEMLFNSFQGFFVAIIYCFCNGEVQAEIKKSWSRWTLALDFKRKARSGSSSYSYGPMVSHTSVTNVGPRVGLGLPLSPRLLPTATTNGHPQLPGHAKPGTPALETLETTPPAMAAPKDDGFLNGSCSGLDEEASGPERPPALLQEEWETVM

For `NCCc1ccc(S(=O)(=O)F)cc1`, the Potency entry in assay [1], in assay [2], in assay [4], in assay [6], in assay [7] and in assay [8] was “inactive” each time. Further, the Potency entry in assay [9], in [10] and in [11] was “inactive” each time. The compound was called inactive in assay [3] and in assay [5].
Turning to `CCCN1CCC[C@@H](c2cccc(O)c2)C1`, the Potency entry in assay [1], in assay [2], in assay [4], in assay [6], in assay [7] and in [8] was “inactive” each time. Also, the Potency result in assay [9], in assay [10] and in assay [11] was “inactive” in each case. In addition, the call in assay [3] and in assay [5] was inactive.
In the case of `C=CCN1CC[C@]23c4c5ccc(O)c4O[C@H]2/C(=N/NC(=O)c2ccccc2)CC[C@@]3(O)[C@H]1C5`, the Potency entry in assay [1], in assay [2], in [7], in assay [8], in assay [9] and in [10] was “inactive” in each case. Also, the Potency entry in assay [11] is “inactive”.
Regarding `Ic1ccccc1CNC1C2CCN(CC2)C1C(c1ccccc1)c1ccccc1` (centres undefined), the Potency in assay [1] was 13100 nM (active). For the same compound, the Potency result in [4], in [6] and in assay [7] was “inactive” in each case. For the same compound, the outcome in assay [5] was inactive.
Take `O=[N+]([O-])/C=C/c1ccc2c(c1)OCO2`: the Potency in assay [1] and in assay [2] was 1470 nM (active) each time. Moreover, the Potency entry in assay [4], in [6], in assay [7], in [8], in assay [10] and in [11] was “inactive” each time.
`CCCN(CCC)[C@@H]1CCc2cccc(O)c2C1`: the Potency result in assay [1], in [2], in assay [4], in assay [6], in assay [7] and in [8] was “inactive” in each case. For the same compound, the Potency entry in assay [9], in [10] and in assay [11] was “inactive” each time. In addition, the outcome in [3] and in [5] was inactive.
As to `CN1CCc2cc(O)cc3c2[C@H]1Cc1ccc(O)c(O)c1-3`, the Potency entry in assay [1], in assay [2], in assay [6], in assay [7], in [8] and in assay [9] was “inactive” each time. For the same compound, the Potency result in [10] and in assay [11] was “inactive” each time. Moreover, in [3], the call was inactive.
For the compound `CCCN(CCC)C1Cc2cc(OC)c(OC)cc2C1`, the Potency entry in assay [1], in assay [2], in [4], in [6], in assay [7] and in assay [8] was “inactive” throughout. Moreover, the Potency entry in assay [9], in assay [10] and in assay [11] was “inactive” each time. Besides, the compound was called inactive in assay [3] and in assay [5].
With `NC(CCCCCP(=O)(O)O)C(=O)O` (centres undefined), the Potency entry in assay [1], in [2], in assay [4], in assay [6], in assay [7] and in assay [8] was “inactive” each time. In addition, the Potency result in assay [9], in assay [10] and in [11] was “inactive” in each case. Besides, the result in assay [3] and in assay [5] was inactive.
On to `CN1CCc2cccc(Cl)c2CC1`, for which the Potency result in [1], in assay [2], in [4], in assay [6], in assay [7] and in [8] was “inactive” each time. In addition, the Potency result in [9], in assay [10] and in [11] was “inactive” in each case. Moreover, the compound was called inactive in assay [3].
On to `CCCCCCCCCCCCCC(=O)O[C@@H]1[C@@H](C)[C@@]2(O)[C@@H](C=C(CO)C[C@@]3(O)C(=O)C(C)=C[C@@H]23)C2C(C)(C)[C@@]21OC(C)=O` (some centres undefined), for which the Potency entry in [1], in assay [4], in assay [6], in [7], in assay [8] and in [9] was “inactive” in each case. The Potency result in assay [10] and in assay [11] was “inactive” in each case. In addition, in assay [2], the Potency was 6.6 nM (active). In addition, the outcome in assay [5] was inactive.
Consider `NNC(N)=O`, for which the Potency result in [1], in [2], in assay [4], in assay [6], in [7] and in assay [8] was “inactive” each time. Also, the Potency result in assay [9], in assay [10] and in assay [11] was “inactive” throughout. The result in assay [3] and in assay [5] was inactive.
For the compound `C[N+](C)(C)CC#CCOC(=O)Nc1cccc(Cl)c1`, the Potency result in assay [1], in [2], in [4], in [6], in assay [7] and in [8] was “inactive” in each case. Moreover, the Potency result in assay [9], in assay [10] and in [11] was “inactive” each time. Further, the compound was classed as inactive in assay [3] and in assay [5].
For the compound `O=C(O)c1cc[c]([Hg][Cl])cc1`, the Potency entry in assay [1], in assay [2], in [7], in [8], in assay [9] and in assay [10] was “inactive” each time. Besides, in assay [11], the Potency entry was “inactive”.
Turning to `CC(N)c1cccc(Cl)c1Cl` (centres undefined), the Potency entry in assay [1], in assay [2], in assay [4], in [6], in [7] and in assay [8] was “inactive” throughout. Also, the Potency result in assay [9], in assay [10] and in [11] was “inactive” each time. In addition, the result in assay [3] and in assay [5] was inactive.
Regarding `C[Se]C[C@H](N)C(=O)O`, the Potency result in [1], in assay [2], in [7], in assay [8], in [9] and in assay [10] was “inactive” throughout. In addition, the Potency entry in assay [11] is “inactive”.
`NC(=O)c1cc(N2CC2)c([N+](=O)[O-])cc1[N+](=O)[O-]`: the Potency entry in assay [1], in assay [2], in assay [4], in assay [7], in assay [8] and in [9] was “inactive” in each case. Besides, the Potency result in assay [11] is “inactive”. Further, the result in assay [3] was inactive.
Regarding `C[N+]1(C)CCN(c2ccccc2)CC1`, the Potency result in [1], in [2], in [6], in assay [7], in [8] and in assay [9] was “inactive” each time. In addition, the Potency entry in [10] and in [11] was “inactive” each time. Also, the compound was classed as inactive in [3] and in [5].
On to `CCCN(CCC)CCc1c[nH]c2ccc(C(N)=O)cc12`, for which the Potency entry in assay [1], in assay [2], in [7], in [8], in assay [9] and in assay [10] was “inactive” in each case. For the same compound, the Potency result in assay [11] was “inactive”.
With `C[N+]1(C)C2CCC1CC(OC(=O)c1c[nH]c3ccccc13)C2` (centres undefined), the Potency result in [1], in [2], in assay [6], in assay [7], in [8] and in assay [9] was “inactive” throughout. Also, the Potency result in [10] and in [11] was “inactive” throughout. Besides, the outcome in assay [3] and in assay [5] was inactive.
As to `c1ccc2c(N3CCNCC3)cccc2c1`, the Potency entry in assay [1], in assay [2], in assay [4], in assay [6], in assay [7] and in [8] was “inactive” each time. The Potency result in [9], in assay [10] and in assay [11] was “inactive” each time. For the same compound, the compound was classed as inactive in [3] and in [5].
Consider `N[C@@H](CCl)C(=O)O`, for which the Potency entry in [1], in assay [2], in assay [7], in assay [8], in [9] and in [10] was “inactive” in each case. The Potency result in assay [11] is “inactive”.
